Here are results for 30 compounds from PubChem BioAssay (Tox21).

The nature of assay [1]: qHTS RealTime-Glo MT Cell Viability Assay in HepG2 cells - 32 hour (AID 1224877). Further: nearly all actives have a fitted effect of over 55% in size. Further: potency means the concentration at half of the fitted maximal effect. The procedure, abridged: (§1)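 Compound treatment began 5 h after plating HepG2 cells (600/well) with NanoLuc luciferase and prosubstrate. Plates stayed at 37 C for 40 h; luminescence was captured at six time points, 0 h through 40 h.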
Background: In qHTS, concentration-response curves come from the screen itself.

Assay [2] is described as follows: A CellTox Green Cytotoxicity Assay to monitor cytotoxicity in HepG2 cells - 24 hour (AID 1224878). Further: nearly all actives have a fitted effect of over 45% in size. Further: potency means the concentration at half of the fitted maximal effect. The procedure, abridged:
(§2)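 First, HepG2 cells (600/well) mixed with reagent were plated; second, after 5 h at 37 C they received compounds via pintool; third, fluorescence was measured at 0 h through 40 h at 8 h intervals.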

The nature of assay [3]: A CellTox Green Cytotoxicity Assay to monitor cytotoxicity in HEK293 cells - 32 hour (AID 1224881). Further: nearly all actives have a fitted effect of over 40% in size. Further: potency means the concentration at half of the fitted maximal effect. In short, it runs like this:
(§3)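 Dead-cell fluorescence measured kinetically: asymmetric cyanine dye, HEK293, 600 cells/well, 5 h settle, 23 nL cpd/DMSO, 37 C, reads 0–40 h every 8 h.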

Assay [4] can be described thus: A CellTox Green Cytotoxicity Assay to monitor cytotoxicity in HepG2 cells - 0 hour (AID 1224882). Further: nearly all actives have a fitted effect of over 35% in size. The procedure, abridged: as §2
The nature of assay [5]: A CellTox Green Cytotoxicity Assay to monitor cytotoxicity in HepG2 cells - 32 hour (AID 1224883). Further: nearly all actives have a fitted effect of over 50% in size. Further: potency means the concentration at half of the fitted maximal effect. In short, it runs like this: as §2
Assay [6] can be described thus: qHTS RealTime-Glo MT Cell Viability Assay in HEK293 cells - 24 hour (AID 1224886). Further: nearly all actives have a fitted effect of over 50% in size. Further: potency means the concentration at half of the fitted maximal effect. The procedure, abridged: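 Quantitative high-throughput screen of the Tox21 10K library in HEK293: cells and RealTime-Glo reagents plated together, compound added at 5 h, luminescence monitored through 40 h at 37 C.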
Assay [7] in a line: qHTS RealTime-Glo MT Cell Viability Assay in HEK293 cells - 0 hour (AID 1224880). Further: top concentration of the series differs between compounds; nearly all actives have a fitted effect of over 45% in size. In short, it runs like this:
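600 HEK293 cells per well, dispensed already mixed with RealTime-Glo MT reagents. Compound dosing came 5 h later. The same wells were read for luminescence at 0, 8, 16, 24, 32 and 40 h of exposure at 37 C.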

Assay [8] in a line: A CellTox Green Cytotoxicity Assay to monitor cytotoxicity in HEK293 cells - 8 hour (AID 1224884). Further: nearly all actives have a fitted effect of over 35% in size. Further: potency means the concentration at half of the fitted maximal effect. In short, it runs like this:
as §3

The nature of assay [9]: qHTS RealTime-Glo MT Cell Viability Assay in HepG2 cells - 16 hour (AID 1224885). Further: nearly all actives have a fitted effect of over 50% in size. Further: potency means the concentration at half of the fitted maximal effect. In short, it runs like this:
as §1

The nature of assay [10]: A CellTox Green Cytotoxicity Assay to monitor cytotoxicity in HepG2 cells - 40 hour (AID 1224879). Further: nearly all actives have a fitted effect of over 40% in size. Further: potency means the concentration at half of the fitted maximal effect. The procedure, abridged:
as §2

Results filed as inconclusive are left out. Active and inactive are the calls of the source. The call rests on the fitted dose curve; in most records, active means well fitted curve in the direction sought with a large enough effect in the repeat runs; inconclusive means weak or mixed curves; inactive means no such curve, though single readings can be large; an effect the other way counts as inactive or inconclusive.

Turning to `CCC(C)(C)c1ccc(CC(C)CN2C[C@@H](C)O[C@@H](C)C2)cc1` (some centres undefined), the Potency result in [1], in assay [4] and in assay [6] was “inactive” throughout. Also, the Potency in [2] is 21.3 µM (active); in assay [3] it was 23.9 µM (active); in assay [5], 21.3 µM (active).

Take `COc1ccc(OC)c(N=Nc2c(O)ccc3ccccc23)c1`: the Potency entry in [1], in assay [2], in assay [7], in assay [3], in [4] and in assay [8] was “inactive” throughout.

For `COc1cc(OC)nc(NC(=O)NS(=O)(=O)Nc2ccccc2C(=O)N(C)C)n1`, the Potency entry in assay [1], in assay [2], in [3], in [4], in assay [5] and in assay [8] was “inactive” throughout. Further, the Potency result in [6] was “inactive”.

As for `C1CCSC1`, the Potency result in [1], in [2], in assay [7], in assay [4], in assay [8] and in [9] was “inactive” each time.

Consider `CCn1c2ccccc2c2ccccc21`, for which the Potency entry in assay [1], in assay [2], in [7], in assay [3], in assay [4] and in assay [5] was “inactive” each time. For the same compound, the Potency entry in [8], in assay [9] and in assay [6] was “inactive” each time.

As to `CC1(C)[C@H](C(=O)OCc2cccc(Oc3ccccc3)c2)[C@@H]1C=C(Cl)Cl`, the Potency entry in [1], in assay [2], in assay [7], in assay [3], in assay [4] and in assay [5] was “inactive” in each case. In addition, the Potency result in assay [8], in assay [9] and in [6] was “inactive” in each case.

Turning to `Cc1cc(F)ccc1-c1cc(N2CC[C@@H](O)[C@H]2CO)ncc1N(C)C(=O)C(C)(C)c1cc(C(F)(F)F)cc(C(F)(F)F)c1`, the Potency in assay [1] is 38.3 µM (active); in assay [2], 38.3 µM (active); in assay [5], 43 µM (active); in assay [9], 38.3 µM (active); in assay [6], 17.1 µM (active). In addition, the Potency entry in [4] and in assay [8] was “inactive” throughout.

In the case of `O=C(Nc1ccc([N+](=O)[O-])cc1)Nc1ccc([N+](=O)[O-])cc1` (tested in a mixture with another compound), the Potency result in [1], in assay [7], in assay [3], in assay [4], in [8] and in assay [9] was “inactive” each time. Moreover, the Potency in assay [10] was 21.3 µM (active).

`CCOC(=O)[C@H](O)[C@@H](O)C(=O)OCC`: the Potency entry in assay [1], in [2], in [7], in assay [3], in [4] and in assay [5] was “inactive” throughout. Also, the Potency result in [8], in [9] and in assay [6] was “inactive” each time.

On to `C1=CCCC1`, for which the Potency result in [1], in [2], in assay [4] and in assay [5] was “inactive” each time.

On to `c1ccc(-c2nc3ccccc3[nH]2)cc1`, for which the Potency entry in [1], in assay [2], in assay [3], in assay [4], in [5] and in assay [8] was “inactive” each time. Further, in assay [6], the Potency was 21.9 µM (active).

Take `Nc1ccc2c(S(=O)(=O)O)cccc2c1S(=O)(=O)O`: the Potency result in [1], in assay [2], in assay [10], in assay [4], in assay [8] and in assay [6] was “inactive” throughout.

`Oc1cccc2c(O)cccc12`: the Potency entry in [1], in [2], in assay [7], in assay [3], in assay [4] and in assay [5] was “inactive” each time. Also, the Potency entry in [8] and in [9] was “inactive” in each case.

In the case of `CCCCCCCCc1ccc(Nc2ccc(CCCCCCCC)cc2)cc1`, the Potency entry in assay [1], in assay [2], in assay [3], in [4], in assay [5] and in assay [8] was “inactive” each time. Moreover, the Potency entry in assay [9] and in [6] was “inactive” each time.

With `CCCCCN=C(N)N/N=C/c1c[nH]c2ccc(OC)cc12`, the Potency in assay [1] is 5.35 µM (active); in assay [2], 5.35 µM (active); in [3] it was 6.01 µM (active); in assay [5], 6.01 µM (active); in [8] it was 15.1 µM (active); in assay [9], 7.56 µM (active). Besides, the Potency in assay [6] was 4.77 µM (active). Also, the Potency result in assay [4] was “inactive”.

Turning to `Nc1ccc(F)c([N+](=O)[O-])c1`, the Potency result in [1], in [2], in [7], in [3], in assay [4] and in assay [5] was “inactive” throughout. Also, the Potency result in assay [8], in assay [9] and in [6] was “inactive” throughout.

As for `CCCOC(=O)c1ccc(O)cc1`, the Potency entry in assay [1], in assay [2], in assay [7], in assay [3], in assay [4] and in assay [5] was “inactive” in each case. In addition, the Potency result in assay [8] and in assay [9] was “inactive” each time. For the same compound, the Potency in [6] was 21.9 µM (active).

As to `CCCCCCCCCCCC(=O)Cl`, the Potency result in [1], in [2], in [10], in [4], in assay [9] and in [6] was “inactive” each time.

Regarding `N#CCCOCCC#N`, the Potency result in [1], in assay [2], in [3], in assay [4], in assay [5] and in assay [8] was “inactive” in each case. The Potency result in assay [9] and in assay [6] was “inactive” throughout.

With `Nc1cccnc1N`, the Potency result in [1], in assay [2], in [7], in assay [3], in assay [4] and in assay [8] was “inactive” in each case. For the same compound, the Potency result in assay [9] is “inactive”.

In the case of `CC(C)=NNC(N)=S`, the Potency result in [1], in assay [2], in assay [7], in [4], in assay [8] and in assay [6] was “inactive” in each case.

Take `CCc1cccc(CC)c1`: the Potency result in assay [1], in assay [2], in [7], in assay [3], in assay [4] and in assay [8] was “inactive” in each case. Besides, the Potency result in assay [6] is “inactive”.

As for `Clc1ccc2c(Cl)ccnc2c1`, the Potency result in assay [1], in assay [2], in assay [7], in assay [3], in [4] and in assay [8] was “inactive” each time. Moreover, the Potency result in assay [9] and in [6] was “inactive” throughout.

Take `CN(C)CCOc1ccc(/C(=C(/CCCl)c2ccccc2)c2ccccc2)cc1`: the Potency in [1] is 40.9 µM (active); in [2] it was 32.5 µM (active); in [3], 40.9 µM (active); in assay [5], 32.5 µM (active); in assay [8] it was 45.8 µM (active); in assay [9] it was 40.9 µM (active). The Potency in assay [6] is 40.9 µM (active). The Potency result in assay [7] and in assay [4] was “inactive” in each case.

Take `Oc1ccc(Cl)cc1C1CCCC1`: the Potency entry in assay [1], in assay [7], in [4] and in assay [9] was “inactive” throughout. Also, the Potency in assay [2] was 54.9 µM (active); in assay [3], 49 µM (active); in assay [5] it was 54.9 µM (active).

`CC1CCC(C(C)(C)O)CC1` (centres undefined): the Potency entry in assay [1], in assay [2], in assay [7], in assay [3], in assay [4] and in [5] was “inactive” in each case. For the same compound, the Potency result in assay [8], in assay [9] and in assay [6] was “inactive” throughout.

For `O=c1[nH]cccc1O`, the Potency entry in assay [1], in assay [2], in assay [7], in [3], in assay [4] and in assay [8] was “inactive” each time. Besides, the Potency result in assay [6] was “inactive”.

With `NC(=O)C1CO1` (centres undefined), the Potency result in [1], in assay [2], in [7], in [3], in [4] and in assay [5] was “inactive” throughout. Further, the Potency entry in assay [8], in assay [9] and in assay [6] was “inactive” in each case.

Consider `Cc1ccc(N=Nc2c(O)ccc3ccccc23)c(C)c1`, for which the Potency result in assay [1], in assay [2], in [3], in assay [4], in assay [5] and in assay [8] was “inactive” each time. Besides, the Potency entry in assay [9] and in assay [6] was “inactive” throughout.

As to `CCN(CCC#N)c1ccc(N=Nc2ccc([N+](=O)[O-])cc2)cc1`, the Potency entry in assay [1], in assay [2], in assay [7], in assay [3], in assay [4] and in assay [8] was “inactive” each time. Also, the Potency result in assay [9] and in assay [6] was “inactive” throughout.
